Data: PubChem BioAssay (NCI)
Compounds without any hit were thinned out: in the full panel of roughly 83,000, 20% have a hit.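 In brief: 96-well plates, 48 h treatment, single concentration, percent growth endpoint.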 Active and inactive are the calls of the source. Rule for the calls: active = growth percent below 10; inactive = the rest.

System: HL-60(TB) leukemia
Experiment: NCI-60 one-dose screen, 48 h (100 = growth as untreated, 0 = no growth, -100 = all killed)
Conditions: 10 µM unless noted

Row | Compound | growth
1 | Nc1cc2c(cc1Cl)C(=O)c1ccccc1C2=O | 81% (inactive)
2 | CC(C)(C)OC(=O)CC(S(=O)(=O)c1ccccc1)S(=O)(=O)c1ccccc1 | 76.2% (inactive)
3 | O=C(/C=C/c1ccc(Cl)cc1)c1ccc(Nc2ccnc3cc(Cl)ccc23)cc1 | 23.2% (inactive)
4 | C/C(O)=C(/C=N/C(=S)Nc1ccccc1)C(=O)Nc1ccccc1C | 94.7% (inactive)
5 | Cn1c2c(Cl)c(Cl)ccc2c2c(C#N)c[nH]c(=O)c21 | 107% (inactive)
6 | Cc1nonc1-c1ccc2c(c1)OCO2 | 86.9% (inactive)
7 | CC(C)C1=C[C@@]23CC[C@@H]4[C@](C)(CCC[C@@]4(C)C(=O)OCC#CCN4CCCC4)[C@H]2C[C@@H]1[C@H]1C(=O)OC(=O)[C@H]13 | 95.7% (inactive)
8 | CC1=C(C(=O)Nc2ccc(F)cc2)C(c2ccc(Cl)cc2)C2=C(CC(C)(C)CC2=O)N1 (centres undefined) | 104% (inactive)
9 | O=[N+]([O-])c1cccc(SSc2cccc([N+](=O)[O-])c2)c1 | 93.6% (inactive)
10 | O=C(/C=C/c1cccc(Cl)c1)c1ccc(Nc2nc(Nc3ccc(F)cc3)nc(Nc3ccc(Cl)cc3)n2)cc1 | 52.8% (inactive)
11 | COc1cc2nc3cc([N+](=O)[O-])ccc3c(NCCCNCC(C)(C)O)c2cc1OC | -0.733% (active)
12 | O=C(O)[C@@H](Cc1ccc2ccccc2c1)NC(=O)n1c2ccccc2c2ccccc21 | 6.8% (active)
13 | NC(=O)OCCO | 106% (inactive)
14 | COc1ccc(Nc2ncc(C#N)c(NCCCNC(=O)C3CCC3)n2)cc1 | 41% (inactive)
15 | NC(CSC(c1ccccc1)(c1ccccc1)c1ccc(F)cc1)C(=O)O (centres undefined) | -39.2% (active)
16 | COc1ccc(-c2nnc(SCC(=O)NC3=NN=C(c4ccccc4)CS3)o2)cc1 | 90.9% (inactive)
17 | COc1cccc(-c2nn(C)c3sc(C(=O)NCCN4CCN(c5ccccc5F)CC4)cc23)c1 | 8.08% (active)
18 | Oc1c(-c2cc(C(F)(F)F)[nH]n2)cc(Cl)c(OCc2ccc(Cl)cc2)c1-c1ccc(Cl)c(C(F)(F)F)c1 | -10.8% (active)
19 | Cc1cccc(-n2c(C)nc3ccc(N4CCCNC4=O)cc3c2=O)c1 | 109% (inactive)
20 | COC(=O)C1(C(=O)OC)C2C(=O)C3C(C21)C3(C(=O)OC(C)(C)C)C(=O)OC(C)(C)C (centres undefined) | 96.6% (inactive)
21 | O=c1ccc2c(ccc3ncccc32)o1 | 88.8% (inactive)
22 | CC1=C(C)C(=O)C(C(C)C2=C(C)C(=O)C(C)=C(C)C2=O)=C(C)C1=O | 42.5% (inactive)
23 | CCOC(=O)N1CCC(N=C2CSc3nnc(-c4cc(C(F)(F)F)cc(C(F)(F)F)c4)n3N2)CC1 | -40.7% (active)
24 | O=c1oc2ccc(Br)cc2c(=O)n1-c1ccc(F)cc1F | -1.95% (active)
